Data from PubChem BioAssay (NCI).
This is part of a sample that, as a whole, favours compounds with a hit. Of some 79,000 tested, about 15% had one in any assay. Rule as the data show it: active = growth inhibition above about 70%; inactive = the rest.

Legend:
[1] = NCI Yeast Anticancer Drug Screen. Data for the rad52 strain (AID 147);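 also: 0% = growth of vehicle-treated control cultures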; conditions: S. cerevisiae rad52 mutant growth inhibition, stronger effect = higher value
Summary of the method: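 Inhibition of yeast growth, referenced to vehicle controls, was the measured output for a strain with defective DNA damage repair.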

[2] = NCI Yeast Anticancer Drug Screen. Data for the wt1 strain (AID 149);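 also: 0% = growth of vehicle-treated wt1 cultures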; conditions: S. cerevisiae wt1 strain (SPY 50644) growth inhibition, stronger effect = higher value
Summary of the method: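 Each compound is tested on wt1 yeast and the loss of growth versus vehicle gives the inhibition value.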

[3] = NCI Yeast Anticancer Drug Screen. Data for the rad50EPP+ strain (AID 151);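 also: 0% = growth of vehicle-treated control cultures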; conditions: S. cerevisiae rad50 mutant strain, stronger effect = higher value
Summary of the method: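 Genetically defined yeast (rad50EPP+, DNA damage repair alteration) is grown with compound, and inhibition of growth is expressed relative to vehicle-treated controls.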

[4] = NCI Yeast Anticancer Drug Screen. Data for the mgt1 strain (AID 153); conditions: S. cerevisiae mgt1 mutant growth inhibition, stronger effect = higher value
Summary of the method: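 In the mgt1 strain, test compounds were added and growth inhibition was determined relative to vehicle-treated controls.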

[5] = NCI Yeast Anticancer Drug Screen. Data for the rad50 strain (AID 155);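 also: 0% = growth of vehicle-only cultures of the same strain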; conditions: S. cerevisiae rad50 strain growth inhibition, stronger effect = higher value
Summary of the method: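 Vehicle-treated cultures provide the reference for the growth inhibition reported for compound-exposed, repair-deficient yeast.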

[6] = NCI Yeast Anticancer Drug Screen. Data for the mec2-1 strain (AID 157); conditions: S. cerevisiae mec2-1 strain, stronger effect = higher value
Summary of the method: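 Each compound was tested on mec2-1 yeast, a strain altered in DNA damage repair or cell cycle control. Growth inhibition is reported relative to vehicle.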

[7] = NCI Yeast Anticancer Drug Screen. Data for the rad14 strain (AID 159);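 also: 0% = growth of vehicle-treated control cultures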; conditions: S. cerevisiae rad14 strain growth inhibition, stronger effect = higher value
Summary of the method: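 Inhibition of growth is reported for a repair-deficient yeast mutant following compound treatment, calculated relative to cultures that received vehicle.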

[8] = NCI Yeast Anticancer Drug Screen. Data for the sgs1 mgt1 strain (AID 161);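 also: 0% = growth of cultures given vehicle only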; conditions: S. cerevisiae sgs1 mgt1 strain, stronger effect = higher value
Summary of the method: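 Inhibition of yeast growth, normalised to vehicle-treated controls, is reported for a strain bearing genetic alterations in DNA damage repair.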

[9] = NCI Yeast Anticancer Drug Screen. Data for the CLN2oe strain (AID 163);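 also: 0% = growth of vehicle-only control cultures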; conditions: S. cerevisiae CLN2oe strain, stronger effect = higher value
Summary of the method: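 First, the altered yeast strain was treated with each compound; second, its growth was measured; finally, inhibition was derived by comparison with vehicle controls.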

[10] = NCI Yeast Anticancer Drug Screen. Data for the cln2 rad14 strain (AID 165);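 also: 0% = growth equal to vehicle treated cultures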; conditions: S. cerevisiae cln2 rad14 strain, stronger effect = higher value
Summary of the method: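 Test compounds were added to cln2 rad14 yeast cultures; inhibition of growth was then determined by comparison with vehicle treatment.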

[11] = NCI Yeast Anticancer Drug Screen. Data for the bub3 strain (AID 167); conditions: S. cerevisiae bub3 mutant strain, stronger effect = higher value
Summary of the method: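 Mutant yeast screening strain plus compound; vehicle-treated cultures serve as the 0% inhibition reference.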

[12] = NCI Yeast Anticancer Drug Screen. Data for the wt2 strain (AID 169); conditions: S. cerevisiae wt2 strain growth inhibition, stronger effect = higher value
Summary of the method: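 The panel's yeast strains carry defined changes in DNA repair or cell cycle genes. Each strain is grown with compound, and growth loss is scored relative to vehicle.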

[13] = NCI Yeast Anticancer Drug Screen. Data for the mlh1 strain (AID 171);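 also: 0% = growth of vehicle-treated control cultures of the same strain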; conditions: S. cerevisiae mlh1 strain growth inhibition, stronger effect = higher value
Summary of the method: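 Inhibition values reflect reduced yeast growth in the presence of compound, referenced to vehicle controls, using a strain chosen for its alteration in DNA repair or cell cycle control.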

[14] = NCI Yeast Anticancer Drug Screen. Data for the sgs1 strain (AID 173);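 also: 0% = growth of vehicle-only control cultures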; conditions: S. cerevisiae sgs1 mutant, stronger effect = higher value
Summary of the method: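 Vehicle-treated cultures served as reference for growth inhibition of a yeast strain altered in DNA damage repair or cell cycle control after compound exposure.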

[15] = NCI Yeast Anticancer Drug Screen. Data for the mlh1 rad18 strain (AID 175); conditions: S. cerevisiae mlh1 rad18 strain growth inhibition, stronger effect = higher value
Summary of the method: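 Inhibition values reflect reduced growth of mutant yeast versus vehicle-treated controls following compound exposure; the mutations affect DNA damage repair.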

[16] = NCI Yeast Anticancer Drug Screen. Data for the rad18 strain (AID 177); conditions: S. cerevisiae rad18 mutant growth inhibition, stronger effect = higher value
Summary of the method: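 Steps: expose repair-mutant yeast to compound; measure growth; express as inhibition relative to vehicle control.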

[17] = at 5.0 µM (retest, dose inferred, filed as 0.5)
[18] = at 50.0 µM (retest, dose inferred, filed as 5.0)

Measured: growth inhibition

C[C@@H]1C[C@H]2[C@@H]3CCC4=CC(=O)C=C[C@]4(C)[C@@]3(Cl)[C@@H](Cl)C[C@]2(C)[C@@]1(O)C(=O)COP(=O)(O)O
inactive: [1]; at 1.2 µM -1% | [1]; at 3.7 µM -3% | [1]; at 11.0 µM 6% | [1]; at 33.0 µM 1% | [1]; at 100.0 µM 3% | [2]; at 1.2 µM 1% | [2]; at 3.7 µM -2% | [2]; at 11.0 µM -3% | [2]; at 33.0 µM -4% | [2]; at 100.0 µM -2% | [3]; at 1.2 µM -3% | [3]; at 3.7 µM -8% | [3]; at 11.0 µM -3% | [3]; at 33.0 µM 3% | [3]; at 100.0 µM 5% | [4]; at 1.2 µM 11% | [4]; at 3.7 µM 5% | [4]; at 11.0 µM 3% | [4]; at 33.0 µM 8% | [4]; at 100.0 µM 2% | [5]; at 1.2 µM 4% | [5]; at 3.7 µM -10% | [5]; [17] 2% | [5]; at 11.0 µM 3% | [5]; at 33.0 µM 7% | [5]; [18] 19% | [5]; at 50.0 µM -34.1% | [5]; at 100.0 µM 8% | [6]; at 1.2 µM -3% | [6]; at 3.7 µM -3% | [6]; [17] 17% | [6]; at 11.0 µM 0% | [6]; at 33.0 µM -3% | [6]; [18] 5% | [6]; at 50.0 µM -36.9% | [6]; at 100.0 µM 1% | [7]; at 1.2 µM -1% | [7]; at 3.7 µM 0% | [7]; at 11.0 µM -2% | [7]; at 33.0 µM -2% | [7]; at 100.0 µM 1% | [8]; [17] -14% | [8]; [18] 6% | [8]; at 50.0 µM -30.8% | [9]; at 1.2 µM -10% | [9]; at 3.7 µM -3% | [9]; at 11.0 µM 7% | [9]; at 33.0 µM -1% | [9]; at 100.0 µM -6% | [10]; [17] 41% | [10]; [18] -23% | [10]; at 50.0 µM 26.1% | [11]; at 1.2 µM 2% | [11]; at 3.7 µM -1% | [11]; [17] -20% | [11]; at 11.0 µM 2% | [11]; at 33.0 µM 0% | [11]; [18] -8% | [11]; at 50.0 µM -42.2% | [11]; at 100.0 µM -3% | [12]; at 1.2 µM -2% | [12]; at 3.7 µM -2% | [12]; at 11.0 µM -2% | [12]; at 33.0 µM -2% | [12]; at 100.0 µM -3% | [13]; at 1.2 µM 2% | [13]; at 3.7 µM 3% | [13]; at 11.0 µM 0% | [13]; at 33.0 µM 8% | [13]; at 100.0 µM 12% | [14]; at 1.2 µM 0% | [14]; at 3.7 µM -3% | [14]; at 11.0 µM -2% | [14]; at 33.0 µM -1% | [14]; at 100.0 µM -1% | [15]; [17] 9% | [15]; [18] 1% | [15]; at 50.0 µM -18.3% | [16]; at 1.2 µM -4% | [16]; at 3.7 µM -5% | [16]; at 11.0 µM 1% | [16]; at 33.0 µM 7% | [16]; at 100.0 µM 7%
